# In the library only some 21% were active in any assay of this set; here they are far more common.
# Pf growth 48h = inhibits P. falciparum growth in the first generation, 48 h; P. falciparum luciferase growth in erythrocytes, 48 h; Potency, µM (titrated, usually from 28.7 µM), without a hit: top-dose activity change, negative = inhibition, usual class: inhibitors; 5.9% of 310,000 active; further: potency means the concentration at half of the fitted maximal effect; on the % scale 0 is the no-effect control and ±100 the full control effect
#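 Luciferase-expressing parasites in RBCs, 2% Hct / 0.1% parasitemia final; RPMI 1640 + 0.5% Albumax; 37 C, 5% CO2, one generation; luminescence read-out, lower signal = inhibition.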
# Shiga inhibitor = blocks Shiga toxin action in Vero cells; Vero cells, Shiga toxin protein synthesis inhibition reporter; inhibition, % at 38.7 µM; 9.2% of 290,000 active; AID 2315; in the data active means inhibition mostly above about 28%, no sharp cut-off; inactive means mostly below about 43%; further: 0% is about no effect
# NS1 inh = inhibitors of influenza NS1 protein function; Potency, µM (highest dose often 46.1 µM), for inactives: at the highest dose activity, positive = more growth; 0.4% of 270,000 active; AID 2326; calls by dose curve; further: potency means the concentration at half of the fitted maximal effect; actives are rising curves; nearly all actives have a fitted effect of over 50% in size
#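 S. cerevisiae expressing influenza A NS1, grown in glucose, washed, then diluted 1:100 into pH 6.0 -URA galactose medium with 23 nl compound. Growth recovery read as OD600; NS1-free strain serves as control.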
# Pf growth 96h = P. falciparum growth inhibition at 96 hours. 6.9% of 320,000 active. P. falciparum luciferase reporter growth, 96 h. Potency, µM (doses to about 28.7 µM), for inactives: top-dose activity change, negative = inhibition, hits mostly inhibitors. AID 504834; further: potency means the concentration at half of the fitted maximal effect; on the % scale 0 is the no-effect control and ±100 the full control effect
#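 Two-generation exposure (96 h) targets delayed-death phenotype. Reporter parasites carrying integrated firefly luciferase, in red cells at 2% hematocrit and 0.05% parasitemia final, kept at 37 C, 5% CO2; luminescence loss indicates inhibition.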
# Cycloheximide cs = affects cycloheximide protein synthesis inhibition readout, counter-screen; cell reporter, cycloheximide protein synthesis inhibition counterscreen; max response, %; 12% of 300,000 active; in the data active means max response mostly above about 13%, no sharp cut-off; inactive means mostly below about 14%; further: read at 38.3 µM for the half of the compounds with a filed dose; 0% is about no effect
# * marks the source's active call; other numbers are inactive results; ? = inconclusive; . = not tested or not shown; [ ] = remark or other dose. Unless noted, the call rests on the fitted dose curve; in most records, active means well fitted inhibition curve with a large enough effect; inconclusive means small, poorly fitted or top-dose-only effect, or another doubt; inactive means no such curve, though single readings can be large or run the other way.
SMILES,Pf growth 48h,Shiga inhibitor,NS1 inh,Pf growth 96h,Cycloheximide cs
Cc1cccn2cc(CNc3ccccc3)nc12,45.3%,68.1*,-0.2%,-1.3%,50.6*
COc1cccc(NC(=O)CSc2nc3ccccc3c3nc4ccccc4n23)c1,13.1µM*,-4.7,-9.8%,13.8%,5.0
Cc1ccc(/C=N/NC(=O)Cn2nnc(N)n2)cc1,-2.6%,-3.6,6.8%,34.6%,-1.9
CN(CCc1nc2ccccc2[nH]1)Cc1nc(CC2CC2)no1,-9.0%,19.8,3.4%,-1.9%,-4.1
O=S(=O)(Nc1ccc2c(c1)OCCO2)c1cccs1,?,82.9*,-8.2%,?,53.7*
Cc1nn(-c2nc3ccccc3s2)c(N)c1-c1ccccc1,166.6%,90.5*,14.1%,.,72.4*
Cc1nc(N)sc1-c1csc(Nc2ccccn2)n1,86.3%,122.2*,-1.7%,21.6%,33.9*
O=C(CCC1CCCC1)Nc1ccc([N+](=O)[O-])cn1,92.0%,54.4*,-2.1%,8.8%,34.7*
COc1ccc(/C=C(/CC(=O)Nc2ccccc2)c2nc3ccccc3s2)cc1,-24.6%,9.0,6.9%,?,13.1
COc1ccc(-n2c(SCC(=O)Nc3nc(C)cs3)nnc2-c2ccoc2C)cc1,5.86µM*,12.6,-4.3%[9.22 µM],3.1%,-0.5
Nc1nc2ccccc2cc1-c1cccs1,-14.4%[0.00184 µM],93.6*,-4.7%,67.7%,60.8*
COc1ccc(CC(=O)OCC(=O)Nc2ccc(C(=O)Nc3ccc(OC)cc3)cc2)cc1,34.3%,14.8,7.5%,38.7%,-0.7
CCOc1ccc2nc(NC(=S)N(C)C)sc2c1,.,104.2*,-140.8%,?,56.0*
Cc1ccccc1NS(=O)(=O)c1ccc(C(=O)NN2CCCCC2)cc1,4.5%,5.6,27.6%,?,3.5
Cc1ccn(CC(=O)N2CCCC(N3CCN(c4cccc(Cl)c4)CC3)C2)n1 (configuration not stated),?,20.0,4.2%,?,8.6
CC/C(=N\NC(=O)c1cc(C2CC2)[nH]n1)c1ccccc1,68.2%,68.6*,-0.1%,41.1%,15.4*
CN(C)c1c(F)cc(C(=O)NCc2ccccc2)cc1F,91.9%,5.1,-4.3%,42.1%,20.0*
O=C(CCNC(=O)c1ccccc1)NCC1CCCCC1,13.5%,22.2,.,0.0%,8.0
CCN(CC)c1ccc(Nc2nc(-c3cccnc3)cs2)cc1,?,117.8*,-1.9%,?,36.4*
Cc1ccc(NC(=O)N(Cc2cccnc2)Cc2ccco2)cc1C,?,-5.4,-9.4%,?,-3.8
CCOC(=O)c1cc2c(ccn2C)n1Cc1cc(C)ccc1C,?,10.0,9.3%,-4.0%,-2.7
O=P(CCCCCCCCCP(=O)(c1ccccc1)c1ccccc1)(c1ccccc1)c1ccccc1,1.31µM*,-25.7,-82.7%,.,3.2
COc1ccc(S(=O)(=O)N2CCN(C(=S)NCCc3ccccc3)CC2)cc1,4.15µM*,-2.6,-4.5%,?,-1.0
O=C1CC(N(CCc2ccccc2)C(=S)Nc2ccccc2)C(=O)N1c1ccc(Br)cc1 (configuration not stated),?,-5.0,?,?,1.2
CC(=O)c1sc(NC(=O)CCN2C(=O)c3ccccc3C2=O)nc1C,3.3%,-13.4,5.8%,-19.3%,-1.0
SMILES,Pf growth 48h,Shiga inhibitor,NS1 inh,Pf growth 96h,Cycloheximide cs
CCN(CC)c1ccc(NC(=O)Nc2ccccc2C(F)(F)F)cc1,?,42.0*,12.5%,33.0%,23.9
O=C(c1ccccc1)N1N=C(c2ccccc2)CC1c1ccccc1O (configuration not stated),?,-7.2,0.1%,-5.8%[5.75 µM],-4.6
CCOCCn1c(=O)c2c(nc3n2CCN3c2ccccc2)n(C)c1=O,.,.,24.3%,.,.
COc1ccc(-n2c(=O)c(CCC(=O)N3CCN(c4ccccc4O)CC3)nc3ccccc32)cc1,3.7µM*,.,.,8.28µM*,.
Cc1cc2occ(CC(=O)N(CC(C)C)c3c(N)n(Cc4ccccc4)c(=O)[nH]c3=O)c2cc1C,16.5µM*,.,.,-6.9%,.
O=C1CN=C(c2ccccc2)c2oc3ccc(Br)cc3c2N1,2.5%,-9.8,-0.2%,10.1%,-1.5
COc1cc(/C=C2\S/C(=N/S(=O)(=O)Cc3ccccc3)NC2=O)c([N+](=O)[O-])cc1OC,?,-13.3,17.0%,8.28µM*,-2.4
O=C(NCCS(=O)(=O)NCCc1ccccc1)c1ccccc1,67.9%,.,.,105.5%,.
Cc1ccc2c(c1)CCCN2C(=O)c1ccncc1,-6.7%,-3.9,-2.1%,.,-2.5

# Source: PubChem
